Compound activity: PubChem BioAssay, several laboratories
Most compounds without a hit are left out; they make up all but 1.6% or so of the library.
sEH inh – blocks human soluble epoxide hydrolase activity; recombinant human sEH enzymatic activity assay; inhibition, % at 2 µM; AID 707; hit rate 0.34% among 91,000; P34913; in the data active = inhibition above about 80%
PTPN22 act – LYP (human) phosphatase activation; Q9Y2R2; recombinant LYP, DiFMUP fluorescence; 0 = plate median, 100 = signal doubled; activation, % at 2 µM; hit rate 0.11% among 96,000;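 active = activation at 2 µM above a set limit, the mean plus 5 SD, cut at about 37% in these data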
Target sequence (Q9Y2R2 whole entry, looked up): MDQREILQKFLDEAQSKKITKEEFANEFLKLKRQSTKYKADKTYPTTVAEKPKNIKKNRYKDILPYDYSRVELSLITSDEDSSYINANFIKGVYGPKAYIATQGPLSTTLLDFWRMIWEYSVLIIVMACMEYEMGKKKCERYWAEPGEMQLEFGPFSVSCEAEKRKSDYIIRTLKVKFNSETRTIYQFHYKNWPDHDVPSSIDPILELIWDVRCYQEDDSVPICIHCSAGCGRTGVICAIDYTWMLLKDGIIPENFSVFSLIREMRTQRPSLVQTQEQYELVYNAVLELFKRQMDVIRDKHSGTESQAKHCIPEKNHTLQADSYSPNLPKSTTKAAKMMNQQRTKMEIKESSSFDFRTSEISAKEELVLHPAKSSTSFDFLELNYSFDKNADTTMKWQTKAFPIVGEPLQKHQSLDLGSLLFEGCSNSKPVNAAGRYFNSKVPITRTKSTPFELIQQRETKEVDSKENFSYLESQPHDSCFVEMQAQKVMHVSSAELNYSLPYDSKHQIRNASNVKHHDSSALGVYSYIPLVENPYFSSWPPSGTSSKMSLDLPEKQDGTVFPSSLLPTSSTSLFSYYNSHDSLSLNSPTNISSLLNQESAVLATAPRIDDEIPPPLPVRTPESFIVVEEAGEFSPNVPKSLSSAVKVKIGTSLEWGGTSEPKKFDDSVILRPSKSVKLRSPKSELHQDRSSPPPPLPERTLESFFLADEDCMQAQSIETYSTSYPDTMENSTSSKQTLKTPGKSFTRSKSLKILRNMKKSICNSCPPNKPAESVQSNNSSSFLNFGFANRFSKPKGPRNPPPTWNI
PLAP activator – activates human placental alkaline phosphatase; P05187; purified PLAP enzyme, luminescent substrate read-out; stronger effect = higher value; activation fold at 20 µM; hit rate 1.2% among 96,000; in the data active = activation fold above about 2
sEH activator – activators of human soluble epoxide hydrolase. P34913. purified human sEH enzymatic activity, activator screen. activation, % at 2 µM. hit rate 0.04% among 91,000; in the data active = activation above about 37%
PTPN22 inh 2 – inhibitors of human LYP (PTPN22) phosphatase; Q9Y2R2; recombinant LYP catalytic domain, DiFMUP fluorescence; inhibition, % at 2 µM; hit rate 0.21% among 96,000; AID 640;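 active = inhibition at 2 µM at or above a set limit, the screen mean plus 3 SD, cut at about 24% in these data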;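 note: 0% = DMSO with enzyme and 100% = enzyme fully blocked by orthovanadate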
EphB4 ephrin blk – antagonists of human EphB4-ephrin-B2 interaction; EphB4 LBD / TNYL-RAW-Alexa532 peptide, fluorescence polarization; inhibition, % at 7 µM; hit rate 0.15% among 97,000; AID 720;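 active = inhibition above the screen-wide mean inhibition plus 3 SD, cut at about 15% in these data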;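 note: 0% = DMSO wells and 100% = excess unlabeled TNYL-RAW peptide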
* hit, by the source's call; nt = not tested or not shown; [ ] = dose if it differs, or a comment.

SMILES | sEH inh | PTPN22 act | PLAP activator | sEH activator | PTPN22 inh 2 | EphB4 ephrin blk
CN(CCc1ccccn1)C(=O)Nc1ccc(F)cc1 | 0 | -2 | 1 | 0 | 0 | -4
CCN(CC(=O)NC(=O)NC1CCCCC1)Cc1nc2ccccc2c(=O)[nH]1 | 2 | -24 | nt | -3 | 25* | 2
CCN(CC)S(=O)(=O)c1ccc(Br)c(OC)c1 | 4 | 11 | 0.9 | -4 | -14 | -6
CCCCOc1[nH]c2nc(-c3ccco3)n(Cc3ccco3)c(=N)c2c1C#N | 4 | -7 | 1.3 | -7 | 6 | 2
Cc1nn(-c2ccccc2)c(Cl)c1/C=N/Nc1ccc(S(=O)(=O)Nc2ccccc2C(=O)O)cc1[N+](=O)[O-] | -3 | -22 | 1.1 | 6 | 24* | 2
CCOC(=O)c1cnn(-c2ccccc2)c1-n1cccc1C(=O)C(=O)Nc1ccc(OC)cc1 | -17 | 6 | 1.2 | 16 | -3 | -3
C=CCn1c(C#N)c(N)sc1=N | 22 | -2 | 1.1 | -20 | 1 | 15*
Cc1cc(C)c2c(n1)nn1c(N3CCN(Cc4ccccc4)CC3)cc(C)nc21 | nt | nt | 2.1* | nt | nt | nt
Cc1cc(C(C)(C)C)cc(C)c1COC(=O)C1CCC(=O)N1 (stereo unspecified) | 0 | -28 | 1.6 | -1 | 27* | -8
O=C1CSc2ccc(C(=O)NCCC3=CCCCC3)cc2N1 | 82* | 15 | 0.8 | -83 | -10 | -2
COc1cc2nc(CN(C)CC(=O)Nc3ccc(N4CCOCC4)cc3)[nH]c(=O)c2cc1OC | nt | nt | 2.3* | nt | nt | nt
CCCc1cc(-c2n[nH]c(C(=O)OCC)c2-c2cscn2)c(O)cc1O | -8 | 0 | 2.1* | 7 | 2 | -4
O=C(OCC(=O)N1CCN(c2ccccc2)CC1)c1cccc(Cl)c1 | -5 | 1 | nt | 7 | 1 | 9
Cc1ccc(C23CC4CC(CC(NC(=O)NC(C)(C)CO)(C4)C2)C3)cc1 | 14 | -1 | 2.3* | -12 | -1 | 1
COc1ccc(C2(O)CCN(CCCCOc3ccccc3)CC2)cc1 | -3 | -11 | 2.1* | 1 | 10 | -1
COc1ccc(NC(=O)C2CCCO2)cc1Cl (stereo unspecified) | 5 | -25 | 0.8 | -8 | 24* | -1
CN(C)c1ccc(NC(=O)CN2CCC(N3CCCCC3)CC2)cc1 | 3 | -4 | 1.1 | -2 | 0 | -6
COc1ccccc1NC(=S)NNC(=O)c1nn(C)cc1Cl | 8 | 9 | 1.9 | -8 | -5 | -2
COCCn1c(Cc2ccccc2)nnc1SCC(=O)NC(C)C | 12 | 2 | 1.1 | -14 | -3 | -5
COC(=O)c1cc(NC(=O)CC2SC(=Nc3ccccc3)N(CCc3c[nH]c4ccccc34)C2=O)cc(C(=O)OC)c1 (stereo unspecified) | 20 | 2 | 1.4 | -20 | 4 | -2
O=C(Nc1nc2ccccc2n1CCN1CCCC1)C1CCCCC1 | -3 | -4 | 2.6* | 6 | 5 | 4
COc1cccc(C2CC(c3ccccc3OC)n3nc(N)nc3N2)c1 (stereo unspecified) | -4 | 0 | 1.4 | 5 | 0 | 0
C=CCn1c(SCc2nc3ccccc3nc2C)nnc1-c1ccoc1C | 2 | 7 | 1.2 | -3 | -8 | 8
CC12CCC(c3c(C(=O)Nc4nccs4)nn(-c4ccccc4)c31)C2(C)C (stereo unspecified) | nt | -2 | 2* | nt | 0 | -15
O=C(NCc1cccnc1)C1CCCN(Cc2cnn(-c3ccccc3)c2-n2cccc2)C1 (stereo unspecified) | 2 | 0 | 1.4 | 0 | 1 | 8
SMILES | sEH inh | PTPN22 act | PLAP activator | sEH activator | PTPN22 inh 2 | EphB4 ephrin blk
COc1ccc(-c2nnn(CC(=O)N(Cc3ccccc3Cl)C(C(=O)NCC3CCCO3)c3ccco3)n2)cc1OC (stereo unspecified) | 8 | -11 | 2* | -5 | 12 | -1
O=C(O)COCC(=O)Nc1ccc2c(c1)CCC2 | -6 | 4 | 1 | 6 | -4 | 0
Clc1ccc(OCc2nc(-c3ccccn3)n[nH]2)cc1 | -2 | -5 | 2.3* | 5 | 3 | 8
CCN(CCCNc1ncnc2nc[nH]c12)c1cccc(C)c1 | nt | nt | 2.1* | nt | nt | nt
O=C(CSc1n[nH]c(-c2ccncc2)n1)c1ccccc1 | 5 | 0 | 0.9 | -4 | -2 | 6
Cn1c(=O)c2[nH]c(CNCc3ccccc3Cl)nc2n(C)c1=O | 11 | -8 | 2.9* | -9 | 11 | 1
CCCNC(=O)c1ccc2c(c1)C1C3CCC(C3)C1C(c1ccccc1)N2 (stereo unspecified) | 46 | -2 | 2.6* | -45 | 1 | 6
Clc1ccc(CSc2ncn[nH]2)cc1 | 2 | 9 | 1.7 | -1 | -9 | -3
COCc1cc(=O)[nH]c(/N=C(\N)Nc2ccc(Oc3ccccc3)cc2)n1 | nt | nt | 1.7 | nt | nt | nt
Nc1ncnc2nc(SCCc3ccccc3)[nH]c12 | nt | nt | 2* | nt | nt | nt
COc1ccc(NC(=S)NNC(=O)C(C)n2nc(C)c([N+](=O)[O-])c2C)cc1 (stereo unspecified) | -2 | 3 | 2.3* | 6 | 0 | 10
COc1ccc(CCNC(=O)c2cc(-c3ccc(C)cc3O)n[nH]2)cc1OC | 5 | 0 | 2* | -7 | -1 | -4
COc1ccccc1C(=O)NCC1CCN(c2ccc(S(=O)(=O)N3CCOCC3)cc2)CC1 | -11 | 10 | 1.6 | 5 | -8 | 2
CC(C)NC(=O)c1ccc(C2SCC(=O)N2Cc2ccccc2)cc1 (stereo unspecified) | 14 | 5 | nt | -10 | -11 | -2
CC(=O)N1CCc2cc(S(=O)(=O)NCCCN3CCN(Cc4ccccc4)CC3)ccc21 | 0 | 0 | 1.6 | 2 | 0 | -4
COc1cccc(CN(CC2CCCO2)S(=O)(=O)c2ccc(S(=O)(=O)N(C)C)cc2)c1 (stereo unspecified) | 5 | -2 | 1 | -6 | 3 | 2
O=C(O)CSc1nnc(-c2cccs2)n1-c1ccc(Cl)cc1 | 7 | -10 | 0.8 | -7 | 6 | 5
Cc1ccc(S(=O)(=O)N2CCSC2)cc1C | -11 | 8 | 0.8 | 13 | -8 | 13
CCNc1nc2c(c(=O)n(Cc3ccccc3)c(=O)n2C)n1Cc1ccccc1 | 5 | 2 | 1.6 | -7 | -1 | 9
CCCc1cc(Nc2cccc(OC)c2)n2ncnc2n1 | 4 | -16 | 2.3* | -3 | 12 | 0
COC(=O)Cc1[nH]nc2c1C(C1C=CCCC1)C(C#N)=C(N)O2 (stereo unspecified) | 8 | -1 | 2* | -7 | -2 | -2
C=CCn1c(N2C(=O)CC(Cc3ccccc3)C2=O)nc2ccccc21 (stereo unspecified) | 25 | -5 | 2.5* | -27 | 4 | -7
COc1ccc(Cl)cc1N/C(N)=N/c1nc(CSc2ccc(C)cc2)cc(=O)[nH]1 | -5 | 1 | 2.6* | 6 | 1 | 1
CSc1nc(N)nc(SCC(=O)C23CC4CC(CC(C4)C2)C3)c1C#N | -11 | 8 | nt | 11 | -12 | 3
COc1ccc(/C=C/C(=O)NC(=S)NNC(=O)c2cccnc2)cc1OC | 13 | -16 | 2* | -14 | 18 | 7
